Reference: article PMC12136788
Substitutions are numbered along the chain they refer to. The full ranking holds about 24,000 sequences; the median of “enrichment r” is about 0.99, and the highest 2% start at about 3.7. The sample holds the highest values, similar sequences and a random draw of the others, so the mix is not that of the screen.

T1: UNK ZnF1-3 (human, UniProt Q9C0B0 31-174)
T1 sequence: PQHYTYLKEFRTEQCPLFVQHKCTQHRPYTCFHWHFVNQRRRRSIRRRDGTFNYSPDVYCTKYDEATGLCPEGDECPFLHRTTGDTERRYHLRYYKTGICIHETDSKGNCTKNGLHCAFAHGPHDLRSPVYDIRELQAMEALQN

B1: chr18:56900473:56900474:+_ENSMUSG00000024590_ENSMUST00000025486|mus_mus|FALSE|FALSE (ssRNA)
RNA: GGGAGUUCUACAGUCCGACGAUCAACAUCUAUCUCUUCAAUGCACACGUUCCCCGUGGCUGAGGCAGAGUGGGAAAUGCUAACACUGCUGCUCGCCUCCGACUCCUCCACAUCAACUCUCUUCCGCUUUCCUCUGGUGGUGCGCAACAGAGGAUUGAGCAUCA
B2: chr10:117127018:117127019:-_ENSMUSG00000020184_ENSMUST00000020408|mus_mus|FALSE|FALSE (ssRNA)
RNA: GGGAGUUCUACAGUCCGACGAUCAGAUGGAAAGGACUUCUCACAUACACUUCCAAAGUCCUUCCAAGCGGAGAUUAUUUAAAAUAUAAGGAAAAUAUAAACAGCCAAUGCAAAUUACUUAAAACACAAAUAUAAAAUAAACAACAACAGAGGAUUGAGCAUCA
B3: chr14:35182089:35182090:-_ENSG00000165410_ENST00000422678|hu_mus|motif|central (ssRNA)
RNA: GGGAGUUCUACAGUCCGACGAUCCUUAAGAUCAAAUGGCACUUGGCUAUUAUUUUAUAGUGGCUUUCCUUCAAGGGAAACGGCAACACUGCCCCCCAGUUUCUCUCCCAGCGUCGAGCGGUCCUUAAUAUCGUCCAAGCCAUUCAACAGAGGAUUGAGCAUCA
B4: chr13:90244479:90244480:+_ENSMUSG00000012422_ENSMUST00000161568|mus_hu|FALSE|FALSE (ssRNA)
RNA: GGGAGUUCUACAGUCCGACGAUCCAAAAUGGUGUGCCCAGAGGAAAAGCAAGCACUAUUAAAUAUUAAUGCAAUCCUUAUCAACACAAAUUGAGCCAUUUUAAUAAAAAAGCUAGUCCAAAAAAGGUUCUCAUUCUAUAAAGACAACAGAGGAUUGAGCAUCA
B5: chr2:47387770:47387771:-_ENSG00000143933_ENST00000272298|hu_mus|hu_hu_hu_mus_True|18_38 (ssRNA)
RNA: GGGAGUUCUACAGUCCGACGAUCAAGGUUUAAGGACAAUGACAGUAAGAUAAGGGAAGAAAACAUGGAGGAAUGAAGUCCUAAUUACUAUACAUGCAUAUUUUUUUACAGUAGGGGAGAAACCUUUUUUACAGAUAAGUUACACAACAGAGGAUUGAGCAUCA
B6: chr3:58389949:58389950:+_ENSMUSG00000075700_ENSMUST00000107924|mus_hu|FALSE|FALSE (ssRNA)
RNA: GGGAGUUCUACAGUCCGACGAUCCAAGAAGAAAACCAUCAUACAUGCAUAAACCUUAUUUUCUUGGCCCCACUGCCAGAUGCUAGGAGCUUGCAUGCCAAAGAAAGCAAAAGGAUCCUUGCCAACAAUUAUUAAGCCUAUUAACAACAGAGGAUUGAGCAUCA
B7: chr17:26793470:26793471:+_ENSMUSG00000001576_ENSMUST00000167662|mus_hu|FALSE|FALSE (ssRNA)
RNA: GGGAGUUCUACAGUCCGACGAUCCGGAGCUUAGAGCCAAAAAUUACAAAUGGCAGAGACUUGAGCUAUCCAUAAGAUAAUUUUAAAAAUCCUUCCACUGGACACUCCCCUUCAUUACAAAAGUAUGCAAACAAUCUUGCUAUACAACAGAGGAUUGAGCAUCA
B8: chr2:91446484:91446485:+_ENSMUSG00000040549_ENSMUST00000099716|mus_hu|motif|central (ssRNA)
RNA: GGGAGUUCUACAGUCCGACGAUCCAAUUUCUCAUCUGCCAUGUGUGUGUUGUAGAUGAGUCUUAGCUGCAUAAAAGUGGCGGUCAGAAACUGAUCAAUAUGGCCGGACAUGGCUUCAGCUUUGUCUUCCUGUCUCAGGACCUCCAACAGAGGAUUGAGCAUCA
B9: 89236039_89237110_928_3pUTR_ENSG00000065243_ENST00000370521|human|control|control (ssRNA)
RNA: GGGAGUUCUACAGUCCGACGAUCGGUUUUGCAUUAUCAAAAGCCAAUUCAUUAGUCUGGACUGCCUGAAGAAUCUGCAUUCGUAUGACUUCUAUUUUUGUCUUGCUGUCCUGGAGCAGUUGCUGAGCUGUACCAUGGAGUUUCCAACAGAGGAUUGAGCAUCA
B10: chr5:145543945:145543946:-_ENSG00000133706_ENST00000545646|hu_hu|hu_hu_hu_mus_True|1_8 (ssRNA)
RNA: GGGAGUUCUACAGUCCGACGAUCCUGAACGGCCAGUGGUGGGAAAUAAUCAAGCCAGUGCUCUGCUUCAGAAAACUUCACUAUGUCGUCAUCAGAGAGCCCAAGGGAUUUCAUAAUGUCCCACUGGUAUUUAGAAGAUCCAGCCAACAGAGGAUUGAGCAUCA
B11: chr17:56552419:56552420:-_ENSMUSG00000013236_ENSMUST00000086828|mus_mus|mus_mus_mus_hu_False|1_98 (ssRNA)
RNA: GGGAGUUCUACAGUCCGACGAUCAAAAAAUACACUAUAAAAAAAAAAUGAAAUGUCACGGGAUACAGUUACACUGAGAGUUUUAAAAGAAAGCUGGAUUCUGGUCCCAGCCCAGUGUCCCCAGGCUGCAGAGCGGGGCAGAGGCAACAGAGGAUUGAGCAUCA
B12: chr17:56552419:56552420:-_ENSMUSG00000013236_ENSMUST00000086828|mus_hu|FALSE|FALSE (ssRNA)
RNA: B11 RNA with A38U, A39U, C138A, A139G, G143C
B13: chr17:56552419:56552420:-_ENSMUSG00000013236_ENSMUST00000086828|mus_mus|mus_mus_mus_hu_False|8_98 (ssRNA)
RNA: GGGAGUUCUACAGUCCGACGAUCAAAAAAUACACUAUAAAAAAAAAAUGAAAUGUCACGGGAUACAGUUACACUGAGAGUUUUAAAAGAAAGCUGGAUUCUGGUCCCAGCCCAGUGUCCCCAGGCUGAGUGCGGAAGAGGAGCCAACAGAGGAUUGAGCAUCA
B14: chr17:56552419:56552420:-_ENSMUSG00000013236_ENSMUST00000086828|mus_mus|mus_mus_mus_hu_False|98_98 (ssRNA)
RNA: B11 RNA with C138A, A139G, G143C
B15: chr17:56552419:56552420:-_ENSMUSG00000013236_ENSMUST00000086828|mus_mus|mus_mus_mus_hu_False|8_48 (ssRNA)
RNA: B13 RNA with A38U, A39U, G88A, G92A, C93U, U94A, G95A

What follows are binders tested against T1, UNK ZnF1-3 (assay: nsRBNS (natural sequence RNA bind-n-seq); RBNS binding buffer (assumed for nsRBNS): 25 mM Tris pH 7.5, 150 mM KCl, 3 mM MgCl2, 0.01% Triton X-100, 500 ug/ml BSA, 20 U/ml SUPERase-In, 4 C; UNK is unkempt and MSI1 is Musashi-1; names of the RNAs are library labels; protein concentration not given here; high values mean tight binding).
Work on B1 yielded a binding signal of 1.08 enrichment R. B2 was tested, and the binding signal was 5.74 enrichment R. Work on B3 yielded a binding signal of 1.04 enrichment R. B4 was tested, and the binding signal was 4.62 enrichment R. Binder B5 has a binding signal of 1.7 enrichment R. Work on B6 yielded a binding signal of 1.51 enrichment R. In the case of B7, the binding signal is reported as 3.67 enrichment R. With B8 the binding signal was 0.637 enrichment R. Binder B9 has a binding signal of 0.571 enrichment R. In the case of B10, the binding signal is reported as 1.44 enrichment R. With B11 the binding signal was 5.8 enrichment R. B12 was tested, and the binding signal was 3.32 enrichment R. B13 gave a binding signal of 5.52 enrichment R. For B14, the binding signal was 4.54 enrichment R. In the case of B15, the binding signal is reported as 6.71 enrichment R.
